# Compound activity (PubChem BioAssay)
# Glyco luc inh: increase of ERlucT glycosylation luciferase signal, primary screen, N-linked glycosylation inhibitor project, D54 ERlucT cells, luminescence, set 2; reporter increase, % at 12.5 µM; 360,000 compounds, 0.23% hits; D54 ERlucT glycosylation luciferase reporter, 24 h; percent of 100 nM tunicamycin response;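 active = mean luciferase reporter signal, scaled so untreated is 0 and the glycosylation-blocking control 100, at or above a set limit in every replicate; inconclusive = mean reaches the limit but not every replicate does; inactive = mean below the limit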;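 note: luciferase carries N-glycosylation sites so blocking glycosylation raises the light; 0% = median of neutral control wells and 100% = median of 100 nM tunicamycin wells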
# aDG glyco act: activators of alpha-DG glycosylation, primary screen, uHTS, Pro5-aDG cells, AlphaScreen; alpha-DG glycosylation AlphaScreen (IIH6); 0% Pro5, 100% B10-LARGE cell signal; activation, % at 10 µM; 360,000 compounds, 0.22% hits;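 active = activation of at least 8% versus controls, or a plate z-score of at least 8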;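 note: Pro5 are CHO cells carrying HIG-tagged alpha-DG that lacks glycosylation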
# ARNT TACC3 PPI: disruptors of ARNT/TACC3 protein interaction, primary screen, biochemical, AlphaScreen, single concentration; inhibition, % at 9.99 µM; AlphaScreen His-ARNT PAS-B/GST-TACC3 binding, luminescence; TACC3 fragment carries E629A point mutation; 390,000 compounds, 0.66% hits; AID 623870, 2012; Transforming acidic coiled-coil-containing protein 3 (Homo sapiens), Q9Y6A5;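 active = mean inhibition of replicates at least 50% and at least half of replicates each reaching 50%; inconclusive = half or more replicates reach 50% but mean below 50%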;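 note: 0% = complete ARNT plus TACC3 wells and 100% = ARNT alone without TACC3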
# Vif imaging: HIV Vif self-association inhibitors, primary screen, imaging, HEK293T, single point | HEK293T cells, Vif self-association by quenched fluorescence, 24 h | inhibition, % at 7.49 µM | 340,000 compounds, 0.35% hits; in the data active = inhibition above about 50%, passing the limit was not always enough; inconclusive = no clear call, values can overlap the other calls; inactive = below about 31%
# H9c2 protect: cardioprotection against H2O2-induced cell death, primary screen, uHTS, H9c2 cells, ATPLite luminescence. H9c2 cardiomyocytes, H2O2 injury protection, 2 h. protection from H2O2 cell death, % at 20 µM. 360,000 compounds, 0.63% hits. AID 588492, 2011;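 active = compounds giving at least 50% protection of heart cells from peroxide-induced death in the single-dose screen, raw or plate-pattern-corrected value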;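 note: 0% = DMSO wells with peroxide and 100% = DMSO wells without peroxide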
# An asterisk follows results filed as active; ? = inconclusive; nt = not tested or not shown; + = active, no number; ! = not confirmed by another sample. A selection: hits, their analogues and other compounds. The true share with any hit is near 1.7%.
SMILES,Glyco luc inh,aDG glyco act,ARNT TACC3 PPI,Vif imaging,H9c2 protect
COc1ccc(N/C=C(\C#N)c2nc3ccccc3n2C)c(OC)c1,5,-1,4,-3,50*
COc1ccc(-c2ccc3c(c2)S(=O)(=O)c2cccc(C(=O)NC[C@@H]4CCCO4)c2C3=O)cc1OC,-4,-1,2,1,63*
O=C(NCC1CCCO1)C(=O)N/N=C/c1cc(Cl)ccc1O (stereo not given),2,0,46*,1,44
CCOc1nc(N2CCCCC2)nc(-n2cc(-c3ccccc3)nn2)n1,1,0,-13,55*,-2
Cc1cc(CNC(=O)COC(=O)Cn2[nH]c(=O)c3ccccc3c2=O)cc(C)c1O,-1,0,-14,1,104*
COc1ccccc1CNS(=O)(=O)c1c(C)nc2sccn2c1=O,0,0,-6,nt,7
O=C1c2ccccc2NC(c2cn[nH]c2-c2ccc(Cl)cc2)N1O (stereo not given),-5,0,-5,-4,67*
CC(C)NC(=O)N(C)C[C@@H]1Oc2ccc(NC(=O)C3CCCCC3)cc2C(=O)N([C@H](C)CO)C[C@@H]1C,nt,nt,-11,nt,nt
O=C(N[C@H]1CC[C@H](CCNC(=O)C2CCCC2)O[C@@H]1CO)c1ccncc1,nt,nt,-11,nt,nt
O=C(Nc1ccc(F)cc1)c1ccc(S(=O)(=O)N2CCOCC2)o1,1,0,nt,53*,-4
COc1ccc(S(=O)(=O)Nc2ccc3c(c2)C(=O)N([C@H](C)CO)C[C@@H](C)[C@H](CN(C)S(=O)(=O)c2cccs2)OCCCC[C@H](C)O3)cc1,nt,nt,3,nt,nt
CC(OC(=O)Cc1n[nH]c(=O)c2ccccc12)C(=O)Nc1ccccc1[N+](=O)[O-] (stereo not given),0,1,3,4,72*
Cc1ccc(N(Cc2ccc(C(=O)NCCSc3ccccn3)cc2)S(C)(=O)=O)cc1C,-5,0,-11,10,35
C[C@@H]1CN([C@H](C)CO)C(=O)Cc2cc(NC(=O)C3CC3)ccc2O[C@@H]1CN(C)C(=O)Nc1ccc2c(c1)OCO2,nt,nt,-6,nt,nt
CC1CCN(C(=O)COC(=O)c2ccccc2NCCO)CC1,0,0,nt,11,-3
COc1cccc(-c2nn3c(-c4ccco4)nnc3s2)c1,1,0,1,9,73*
Cc1c(CCO)c(=O)n(-c2ccccc2)n1S(=O)(=O)c1c(Cl)cc(Cl)cc1Cl,2,0,57*,-1,13
Cc1nc(N2CCN(c3ccccn3)CC2)c2c(C)c(C(=O)Nc3ccccc3F)sc2n1,0,0,2,-13,50*
CCCNC(=O)C[C@@H]1CC[C@@H]2[C@H](COc3ccc(NS(=O)(=O)CC)cc3C(=O)N2C)O1,nt,nt,1,nt,nt
N#Cc1c2ccc(O)cc2n2ccccc12,-13,0,-6,1,69*
S=C(Nc1ccccc1)Nc1ccc2cn[nH]c2c1,2,0,-4,5,-13
O=C(Nc1cccnc1)c1sc(Nc2ccccc2)nc1-c1ccccc1,1,0,-1,-1,65*
CCOC(=O)C1=NN(C(=O)c2ccco2)C2(CC2)C1,0,0,-10,-3,72*
CCCN(C)C[C@H]1Oc2ncc(C#CCOC)cc2C(=O)N([C@H](C)CO)C[C@H]1C,nt,nt,-1,nt,nt
c1ccc(CCNc2nc(-c3ccccn3)nc3ccccc23)cc1,24,0,64*,-12,15
SMILES,Glyco luc inh,aDG glyco act,ARNT TACC3 PPI,Vif imaging,H9c2 protect
Cc1[nH][nH]c(=O)c1C(c1cc(Br)ccc1O)c1c(C)[nH][nH]c1=O,4,0,+,7,1
CCC(=O)Nc1ccc2c(c1)OC[C@H](C)N(Cc1nccs1)C[C@@H](C)[C@@H](OC)CN(C)C2=O,nt,nt,3,nt,nt
CC(C)Nc1nc(-c2ccccc2)nnc1-c1ccccc1,1,0,-10,-2,17
CCN(CC)c1ccc(/C=N/Nc2ccc(C)cc2)c(O)c1,3,0,11,-7,0
Oc1ccc(NCc2ccccc2OCc2ccccc2)cc1,52*,0,-7,7,-9
CC(=O)c1c(C)n(-c2cccc(Cl)c2)c2ccc(O)cc12,-8,0,-35,4,62*
O=c1[nH]c(CN2CCN(c3ccc(F)cc3)CC2)nc2ccccc12,-1,0,3,-22,13
O=C(Nc1cc(Br)c(O)c(Br)c1)c1cccc(NC(=O)c2ccco2)c1,-1,0,8,-3,-3
Cc1ccc(NC(=O)/C=C/C(=O)O)c(NC(=O)c2ccccc2)c1,0,0,0,53*,2
COc1ccc(S(=O)(=O)NCC(=O)N(CC(=O)NCC2CCCO2)Cc2ccccc2)cc1 (stereo not given),-1,0,-9,71*,-4
COc1cc(COc2ccc(S(=O)(=O)N3CCOCC3)cc2[N+](=O)[O-])ccc1OC(F)F,-3,1,10,57*,-8
CCC(CC)C(=O)N(CCc1ccc(OC)cc1)Cc1nc2ccccc2c(=O)[nH]1,-5,0,0,-5,56*
N[C@H]1CC[C@H](CCn2cc(-c3cccc(F)c3)nn2)O[C@@H]1CO,nt,nt,7,nt,nt
NC(=S)NN=C1CCC(C2CCCCC2)CC1 (stereo not given),-4,3,7,-14,-3
CCOC(=O)C1CCCN(Cc2nc(N)nc(Nc3ccc(Cl)cc3)n2)C1 (stereo not given),5,0,35,1,14
C[C@@H]1CN([C@@H](C)CO)C(=O)c2cc(C#CC3CCCCC3)cnc2O[C@@H]1CN(C)C(=O)Nc1ccccc1,nt,nt,3,nt,nt
COc1cccc(C(=O)NCCCNC(=O)c2cccnc2)c1,0,0,0,87*,3
O=C(NC(=C(Cl)Cl)S(=O)(=O)c1ccc(Cl)cc1)c1ccccc1,59*,0,-2,2,-6
Cc1cccc(Nc2nc(-c3cccs3)cs2)n1,-6,0,-3,-1,-24
COc1ccc(NC(=O)N(C)C[C@@H]2Oc3c(NS(=O)(=O)c4ccc(C)cc4)cccc3C(=O)N([C@H](C)CO)C[C@H]2C)cc1,nt,nt,-9,nt,nt
Cn1cnc(S(=O)(=O)N[C@H]2CC[C@H](CC(=O)Nc3ccccc3)O[C@@H]2CO)c1,nt,nt,-6,nt,nt
CCOc1ccc(-c2c(C(=O)N/N=C/c3c[nH]c4ccccc34)nnn2-c2nonc2N)cc1,2,0,-9,-3,54*
Cc1ccc(C(=O)CC(=O)COc2ccc(Cl)cc2C)cc1,3,0,-2,-1,64*
